Nine compounds from PubChem BioAssay (NCATS) can be followed below.

Experiment [1] deals with Metallo-beta-lactamase type 2 (Klebsiella pneumoniae) (UniProt C7C422). The experiment in a line: qHTS to identify inhibitors of the New Delhi Metallo-beta-lactamase (NDM): assay validation screen against the NCATS LOPAC Collection (AID 1794843). The following applies: NDM-1 enzyme, nitrocefin hydrolysis, absorbance 485 nm; series mostly up to 38.4 µM. In outline: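 Absorbance at 485 nm from nitrocefin turnover (50 uM solution added), read at plateau, gives the read-out. Compounds in DMSO were incubated first with 2 nM final NDM-1 in pH 7.0 HEPES buffer containing 1 uM ZnSO4 and 0.01% Tween20.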

Experiment [2] concerns the target Glutathione peroxidase 1 (Homo sapiens) (UniProt P07203). As to the kind of experiment: Primary qHTS Assay for Inhibitors of Recombinant Selenoprotein Glutathione Peroxidase 1 (GPX1) (AID 1845191). Note: nearly all actives have a fitted effect of over 65% in size. The conditions noted are these: recombinant GPX1, GR-coupled NADPH fluorescence, 15 min; series mostly up to 48.8 µM. A digest of the protocol:
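GPX1 10 nM, GR 100 nM, GSH 1 mM, NADPH 0.5 mM, CHP 0.5 mM (final). 30-min cpd preincubation, RT. Ex340/Em450 read t=0, t=15 min.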

Experiment [3] addresses Phospholipid hydroperoxide glutathione peroxidase GPX4 (Homo sapiens) (UniProt P36969). The experiment in a line: Primary qHTS Assay for Inhibitors of Recombinant Selenoprotein Glutathione Peroxidase 4 (GPX4) (AID 1845192). Note: nearly all actives have a fitted effect of over 65% in size. The following applies: recombinant GPX4, GR-coupled NADPH fluorescence, 15 min; series mostly up to 50 µM. A digest of the protocol:
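qHTS, GR-coupled: GPX4 200 nM + cpd 30 min RT → GSH 1 mM, NADPH 0.5 mM, GR 100 nM → CHP 0.5 mM start; fluor 340/450 at t0 and t15 min; no-enzyme wells as control.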

The nature of experiment [4]: Quantitative High-Throughput drug screen in 47 multiple myeloma cell lines against the NCATS MIPE library collection: FR4_PLB cell viability assay (AID 1918924; note: nearly all actives have a fitted effect of over 35% in size; note: potency is the fitted concentration of half-maximal effect). The conditions noted are these: FR4_PLB myeloma cells viability, CellTiter-Glo ATP, 48 h; series mostly up to 45.8 µM. A digest of the protocol: (§1)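 qHTS of the MIPE 4.0 collection: 500 myeloma cells/well, 48 h drug exposure at 37C in 5% CO2, then CellTiter-Glo for 5 min at room temperature before luminescence reading.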

A short description of experiment [5]: Quantitative High-Throughput drug screen in 47 multiple myeloma cell lines against the NCATS MIPE library collection: EJM_DSMZ cell viability assay (AID 1918926; note: nearly all actives have a fitted effect of over 30% in size; note: potency is the fitted concentration of half-maximal effect). The following applies: EJM myeloma cell viability, CellTiter-Glo ATP, 48 h; series mostly up to 45.8 µM. In outline: (§2)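 Primary qHTS used for cherry-picking: cells at 500/well, library compounds for 48 h (37C, 5% CO2), luminescent ATP assay.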

Experiment [6] is described as follows: Quantitative High-Throughput drug screen in 47 multiple myeloma cell lines against the NCATS MIPE library collection: ARD_JJKsccE7 cell viability assay (AID 1918929; note: potency is the fitted concentration of half-maximal effect). The following applies: ARD myeloma cell line viability, CellTiter-Glo, 48 h; series mostly up to 45.8 µM. In outline: as §2
The nature of experiment [7]: Quantitative High-Throughput drug screen in 47 multiple myeloma cell lines against the NCATS MIPE library collection: Karpas620_DSMZ cell viability assay (AID 1918959). Note: nearly all actives have a fitted effect of over 30% in size. Note: potency is the fitted concentration of half-maximal effect. The following applies: Karpas620 myeloma viability, CellTiter-Glo ATP luminescence, 48 h; series mostly up to 45.8 µM. A digest of the protocol: as §1
Experiment [8] in a line: Quantitative High-Throughput drug screen in 47 multiple myeloma cell lines against the NCATS MIPE library collection: KMM1_JCRB cell viability assay (AID 1918960). Note: nearly all actives have a fitted effect of over 30% in size. Note: potency is the fitted concentration of half-maximal effect. The following applies: KMM1 myeloma viability, CellTiter-Glo ATP luminescence, 48 h; series mostly up to 45.8 µM. In outline: (§3)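 CellTiter-Glo luminescence after 48 h exposure gives viability, scaled between DMSO-only (100%) and media-only (0%) controls. Library compounds are pinned onto 500 myeloma cells per well, incubated at 37C with 5% CO2.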

The nature of experiment [9]: Quantitative High-Throughput drug screen in 47 multiple myeloma cell lines against the NCATS MIPE library collection: Delta47_JCRB cell viability assay (AID 1918925; note: nearly all actives have a fitted effect of over 45% in size; note: potency is the fitted concentration of half-maximal effect). The conditions noted are these: Delta47 myeloma viability, CellTiter-Glo ATP, 48 h; series mostly up to 45.8 µM. In outline:
as §2

The nature of experiment [10]: Quantitative High-Throughput drug screen in 47 multiple myeloma cell lines against the NCATS MIPE library collection: AMO1_DSMZ cell viability assay (AID 1918927; note: nearly all actives have a fitted effect of over 30% in size; note: potency is the fitted concentration of half-maximal effect). The following applies: AMO1 myeloma cells viability, CellTiter-Glo ATP luminescence, 48 h; series mostly up to 45.8 µM. A digest of the protocol:
as §2

Experiment [11] in a line: Quantitative High-Throughput drug screen in 47 multiple myeloma cell lines against the NCATS MIPE library collection: ARP1_JJKsccF8 cell viability assay (AID 1918928; note: nearly all actives have a fitted effect of over 40% in size; note: potency is the fitted concentration of half-maximal effect). The conditions noted are these: ARP1 myeloma cells viability, CellTiter-Glo ATP, 48 h; series mostly up to 45.8 µM. In outline: as §3
A short description of experiment [12]: Quantitative High-Throughput drug screen in 47 multiple myeloma cell lines against the NCATS MIPE library collection: Karpas417_ECACC cell viability assay (AID 1918961). Note: potency is the fitted concentration of half-maximal effect. The conditions noted are these: Karpas417 myeloma viability, CellTiter-Glo ATP luminescence, 48 h; viability (% of DMSO): at 45.8 µM (top of the series). In outline:
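Luminescent ATP measurement with CellTiter-Glo gives viability, scaled between DMSO-only wells (100%) and media-only wells (0%). Cells, 500 per well, faced library compounds for 48 hours at 37C.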

The nature of experiment [13]: Quantitative High-Throughput drug screen in 47 multiple myeloma cell lines against the NCATS MIPE library collection: KHM11_PLB cell viability assay (AID 1918962). Note: nearly all actives have a fitted effect of over 35% in size. Note: potency is the fitted concentration of half-maximal effect. The following applies: KHM11 myeloma cell viability, CellTiter-Glo ATP luminescence, 48 h; series mostly up to 45.8 µM. In outline:
as §1

The target of experiment [14] is Nuclear receptor subfamily 1 group I member 3 (Homo sapiens) (UniProt Q14994). As to the kind of experiment: Primary qHTS for agonist of constitutive androstane receptor (CAR) against the NCATS DSHEA and TCM libraries (AID 1794839).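 Note: HepG2 cells expressing human CAR with a CYP2B6 reporter plus PK11195 antagonist; luciferase reporter luminescence read with ONE-Glo.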 The conditions noted are these: CAR agonist reporter cells, qHTS luminescence, CAR antagonist co-added at 0.75 µM; series mostly up to 40 µM. In outline: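 Concentration–response screen in HepG2-CYP2B6-hCAR cells under 0.75 µM PK11195; 24 h exposure; luminescent reporter signal with multiplexed fluorescent viability.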

Experiment [15] in a line: HepG2 viability counterscreen (readout 2: ATP content) against the NCATS DSHEA and TCM libraries (AID 1794840).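 Note: HepG2 cells exposed to substances for about 24 h.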 The conditions noted are these: ATP content luminescence; series mostly up to 27.3 µM. A digest of the protocol:
(§4)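 After HepG2 cells attach for ~4 h, substances are added and incubated ~24 h at 37C, 5% CO2. GF-AFC fluorescence then CellTiter-Glo luminescence give protease and ATP readouts.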

A short description of experiment [16]: HepG2 viability counterscreen (readout 1: protease activity) against the NCATS DSHEA and TCM libraries (AID 1794841).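 Note: cells exposed to compounds for about 24 h before the protease read.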 The conditions noted are these: qHTS concentration series; series mostly up to 27.3 µM. A digest of the protocol: as §4
Experiment [17] deals with Luciferin 4-monooxygenase (Photinus pyralis) (UniProt P08659). The experiment in a line: Primary firefly luciferase (FLuc) qHTS assay for identification of artifact compounds. (AID 1845220). Note: nearly all actives have a fitted effect of over 60% in size. The conditions noted are these: purified firefly luciferase, luminescence, 5 min; series mostly up to 54.1 µM. A digest of the protocol:
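In this counter-screen for luciferase artifacts, test compounds met substrate (10 uM each luciferin and ATP) before 10 nM enzyme started the reaction. Light output was measured 5 min later.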

For experiment [18], the system named is Nanoluciferase (engineered Oplophorus gracilirostris luciferase). As to the kind of experiment: Primary Nanoluciferase (NLuc) qHTS assay for identification of artifact compounds. (AID 1845222).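 Note: NLuc secreted into diluted conditioned medium of S16 cells.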 The conditions noted are these: NLuc-conditioned medium, Nano-Glo luminescence, 5 min; series mostly up to 54.1 µM. In outline: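 Using secreted nanoluciferase in S16 culture medium (0.22 um filtered, 1:55 dilution), compounds were preincubated 15 min at RT. Signal was generated with Nano-Glo reagent (1:100) over 5 min.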

The nature of experiment [19]: Primary redox qHTS assay for identification of artifact compounds. (AID 1845223). The conditions noted are these: Amplex Red/HRP redox cycling with DTT, fluorescence; series mostly up to 53.8 µM. In outline: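 Redox-cycling detection via DTT (250 uM final) oxidation coupled to Amplex Red (25 uM)/HRP (250 mU/mL) in HBSS. 15 min preincubation plus 30 min after DTT, room temperature. Ex/Em 525/598 nm; 4-parameter Hill fit against DMSO and 10 uM DA3003.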

Records with an inconclusive call do not appear. Active and inactive are the calls of the source. Calls come from the whole dose curve; as a rule, active = well fitted curve in the direction sought with a large enough effect; inconclusive = small, poorly fitted or top-dose-only effect, or another doubt; inactive = no such curve, though single readings can be large; an effect the other way counts as inactive or inconclusive.

Metallo-beta-lactamase type 2 (Klebsiella pneumoniae), sequence (C7C422 whole entry, looked up): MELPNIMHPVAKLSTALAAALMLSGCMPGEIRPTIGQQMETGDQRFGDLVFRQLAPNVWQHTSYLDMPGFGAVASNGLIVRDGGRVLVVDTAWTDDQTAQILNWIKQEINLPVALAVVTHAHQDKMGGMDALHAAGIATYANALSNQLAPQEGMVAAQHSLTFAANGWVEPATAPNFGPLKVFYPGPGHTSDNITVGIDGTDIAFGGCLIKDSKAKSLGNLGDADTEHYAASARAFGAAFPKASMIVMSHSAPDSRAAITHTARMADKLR
Glutathione peroxidase 1 (Homo sapiens), sequence (P07203 whole entry, looked up): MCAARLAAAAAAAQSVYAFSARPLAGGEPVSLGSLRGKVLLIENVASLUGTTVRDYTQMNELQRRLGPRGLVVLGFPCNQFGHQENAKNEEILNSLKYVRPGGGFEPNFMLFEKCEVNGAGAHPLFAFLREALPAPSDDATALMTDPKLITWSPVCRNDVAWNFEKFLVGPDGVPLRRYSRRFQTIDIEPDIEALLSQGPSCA
Phospholipid hydroperoxide glutathione peroxidase GPX4 (Homo sapiens), sequence (P36969 whole entry, looked up): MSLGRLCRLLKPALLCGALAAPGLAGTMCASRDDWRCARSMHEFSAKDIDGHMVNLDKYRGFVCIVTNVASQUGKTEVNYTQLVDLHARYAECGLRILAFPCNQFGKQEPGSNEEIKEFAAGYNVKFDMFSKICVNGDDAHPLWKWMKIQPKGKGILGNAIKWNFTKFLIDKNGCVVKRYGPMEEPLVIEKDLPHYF
Nuclear receptor subfamily 1 group I member 3 (Homo sapiens), sequence (Q14994 whole entry, looked up): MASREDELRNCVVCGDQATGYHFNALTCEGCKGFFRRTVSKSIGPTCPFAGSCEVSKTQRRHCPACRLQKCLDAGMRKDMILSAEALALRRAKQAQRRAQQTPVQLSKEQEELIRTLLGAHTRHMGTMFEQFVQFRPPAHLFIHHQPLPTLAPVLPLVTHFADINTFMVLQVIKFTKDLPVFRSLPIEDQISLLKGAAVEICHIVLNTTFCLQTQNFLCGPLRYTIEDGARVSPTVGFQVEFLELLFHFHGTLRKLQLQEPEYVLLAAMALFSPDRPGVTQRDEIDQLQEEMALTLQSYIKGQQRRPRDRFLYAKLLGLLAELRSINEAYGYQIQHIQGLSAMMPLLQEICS

For `Nc1c2c(nc3ccccc13)CCCC2`, the outcome in experiment [1] was inactive. The Potency result in experiment [2], in experiment [3], in experiment [4], in experiment [5], in experiment [6] and in experiment [7] was “inactive” each time. Moreover, the Potency result in [8] was “inactive”.

As for `CC#C[C@]1(O)CC[C@H]2[C@@H]3CCC4=CC(=O)CCC4=C3[C@@H](c3ccc(N(C)C)cc3)C[C@@]21C`, the call in experiment [1] was inactive. Moreover, the Potency entry in [2] and in experiment [3] was “inactive” each time. The Potency is 1660 nM (active) in [4]; 590 nM (active) in experiment [9]; 1320 nM (active) in experiment [5]; 743 nM (active) in experiment [10]; 1050 nM (active) in experiment [11]; 2640 nM (active) in [6]. Besides, the Potency in experiment [7] was 662 nM (active); in experiment [8] it was 1050 nM (active); in [12], 526 nM (active); in experiment [13], 1870 nM (active).

Consider `Cn1c(=O)c2c(ncn2C)n(C)c1=O`, for which the result in experiment [14], in [15] and in experiment [16] was inactive. The Potency entry in experiment [2], in experiment [3], in [5], in [10], in [11] and in [6] was “inactive” in each case. In addition, the Potency result in [7], in experiment [8] and in [13] was “inactive” each time.

As for `CCN1CCCC1CNC(=O)c1cc(S(=O)(=O)CC)c(N)cc1OC` (centres undefined), in [1], the compound was classed as inactive. Besides, the Potency entry in experiment [2], in [3], in experiment [4], in experiment [9], in [5] and in experiment [11] was “inactive” throughout. For the same compound, the Potency entry in experiment [7] and in experiment [8] was “inactive” in each case. Moreover, in [10], the Potency was 74.3 nM (active).

As for `Cc1cc(C(C)(C)C)c(O)c(C)c1CC1=NCCN1`, the compound was classed as inactive in experiment [1], in experiment [17], in experiment [18] and in experiment [19]. In addition, the Potency result in experiment [2], in experiment [3], in experiment [4], in [9], in experiment [5] and in experiment [10] was “inactive” throughout. Also, the Potency entry in experiment [11], in experiment [6], in experiment [7], in [8] and in experiment [13] was “inactive” in each case.

In the case of `CCOC(=O)C(C)(C)Oc1ccc(Cl)cc1`, the compound was classed as inactive in [1]. In addition, the Potency result in experiment [2], in experiment [3], in experiment [4], in [9], in experiment [5] and in experiment [11] was “inactive” each time. In addition, the Potency entry in experiment [7], in experiment [8] and in experiment [13] was “inactive” each time.

In the case of `Cc1cc(C(C)(C)C)cc(C)c1CC1=NCCN1`, the outcome in experiment [1] was inactive. In addition, the Potency entry in experiment [2], in experiment [3], in experiment [4], in experiment [9], in [5] and in [10] was “inactive” in each case. For the same compound, the Potency entry in experiment [11], in [6], in [7] and in experiment [13] was “inactive” each time.

On to `O=C(CCCN1CCC(O)(c2ccc(Cl)cc2)CC1)c1ccc(F)cc1`, for which the outcome in experiment [1] was inactive. The Potency entry in experiment [2], in experiment [3], in experiment [4] and in experiment [5] was “inactive” throughout. The Potency in [10] is 20900 nM (active); in [11] it was 23500 nM (active); in experiment [6], 16600 nM (active); in experiment [7] it was 20900 nM (active).

As for `C[C@H]1c2cccc(O)c2C(O)=C2C(=O)[C@]3(O)C(O)=C(C(N)=O)C(=O)[C@@H](N(C)C)[C@@H]3[C@@H](O)[C@@H]21`, in experiment [1], the compound was called inactive. Further, the Potency entry in experiment [2], in [3] and in [10] was “inactive” throughout. For the same compound, the values for the Potency in [4] and in experiment [9] were 26400 nM (active) and 23500 nM (active), respectively.
